APP 5UTR inh: APP translation inhibition; 190,000 tested, 0.82% active; SH-SY5Y APP 5'UTR-luciferase reporter, luminescence; inhibition, % at 2 µM;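 active = inhibition above a set limit, derived from the sample mean plus 3 SD, cut at about 45% in these data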
Ba/F3 V617F tox: reduce viability of Ba/F3 cells dependent on JAK2V617F | Ba/F3 EpoR-JAK2V617F viability, ATP luminescence | inhibition, % at 5.6 µM | 220,000 tested, 1.1% active;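 active = inhibition above the campaign mean plus 3 SD over all tested compounds, cut at about 24% in these data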;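 also: cytokine-independent growth of Ba/F3 cells driven by EpoR plus mutant JAK2; 0% = DMSO-treated cells and 100% = JAK inhibitor I control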
KLF5 inh: inhibitors of KLF5 expression | DLD-1 KLF5 promoter-luciferase reporter, luminescence | 290,000 tested, 0.23% active | inhibition, % at 5 µM | AID 1700;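 active = inhibition above a per-plate limit of that plate's mean compound inhibition plus 3 SD, cut at about 60% in these data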;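 also: 0% = DMSO wells and 100% = LY294002 at 200 µM; higher means less KLF5 promoter-driven luciferase light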
BaF3 parental: reduces parental Ba/F3 cell viability, JAK2V617F counter-screen | AID 1486 | CellTiter-Glo ATP luminescence | inhibition, % at 5.6 µM | 220,000 tested, 1.1% active;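 active = inhibition above a per-campaign cutoff, the mean inhibition of all tested compounds plus 3 SD, cut at about 27% in these data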;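 also: 0% = DMSO wells and 100% = JAK Inhibitor I control wells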
aSyn 5UTR inh: MLPCN primary screen, SNCA 5' untranslated region. alpha-synuclein 5'UTR reporter, inhibitor activity. inhibition, % (tested at 7.5 µM). 300,000 tested, 0.82% active; in the data active = inhibition above about 60%;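 also: H4 neuroglioblastoma cells stably carrying SNCA 5'UTR luciferase fusion; 0% = DMSO wells and 100% = positive control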
IEC-6 tox: kills IEC-6 intestinal cells in KLF5 counter-screen | IEC-6 cytotoxicity, luminescence viability | inhibition, % at 5 µM | 290,000 tested, 0.78% active | AID 1825;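 also: 0% = plate median of test compound wells and 100% = cytotoxic reference compound wells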
IEC-6 cytotox cf: confirmation of cytotoxic compounds in rat IEC-6 intestinal epithelial cells; shares compounds with IEC-6 tox; IEC-6 rat intestinal epithelial viability, luminescence; inhibition, % at 5 µM; 1,900 tested, 63% active; AID 1907;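 also: 0% = vehicle and 100% = reference cytotoxic drug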
Starred values were filed as active, the others as inactive; ? = inconclusive; · = no result given. The list is not random: actives were taken first. Their share in the collection is about 2.2%. Rule as the data show it, unless noted: active = inhibition above about 22%; inactive = the rest.

SMILES	APP 5UTR inh	Ba/F3 V617F tox	KLF5 inh	BaF3 parental	aSyn 5UTR inh	IEC-6 tox	IEC-6 cytotox cf
COc1ccc(NC(=O)[C@H](C)NC(=O)C2CCN(S(=O)(=O)c3ccc(C)cc3)CC2)cc1	·	·	-31	·	8	1	·
O=C(c1cccc(OCc2ccccc2)c1)N1CCOCC1	15	0	-11	8	-5	-2	·
CC(C)CC(=O)Nc1ccc(-c2nnn(CC(=O)NCc3ccco3)n2)cc1	-64	2	-26	4	-102	3	·
Cc1ccc(C)c(NC(=O)Cn2nnc(C(=O)NCc3ccco3)c2N)c1	·	·	41	·	-2	24*	18
COCCCNC(=O)c1c(N)n(-c2ccc3c(c2)OCO3)c2nc3ccccc3nc12	10	1	-4	7	10	10	·
COc1ccccc1NC(=S)N(Cc1ccco1)Cc1cc2ccc(C)c(C)c2[nH]c1=O	·	71*	45	81*	34	78*	54*
CCC1CCCCN1S(=O)(=O)c1ccc(NC(=O)c2nc(S(C)(=O)=O)ncc2Cl)cc1 (centres undefined)	·	·	8	·	51	94*	22
OCCCN=c1cc(-c2ccccc2)oc2ccc(Cl)cc12	-35	-1	-104	7	-440	-1	·
Cc1ccc2c(CN(C)Cc3ccccc3)cc(=O)oc2c1C	·	·	-34	·	-80	55*	33*
N#CCCN(C(=O)COc1ccc(C#N)cc1)c1ccc(F)cc1	-5	2	6	2	3	5	·
CCS(=O)(=O)c1ncc(Cl)c(C(=O)Nc2ccc(C)cc2)n1	·	·	20	·	-27	75*	42*
Cc1ccc(-c2ocnc2C(=O)Nc2ccccc2NC(=O)c2ccccn2)cc1	·	·	-20	·	41	27*	20
Cc1ccc(OCc2nnc(SCC(=O)N3C(C)CCCC3C)o2)cc1 (centres undefined)	·	·	-16	·	7	0	·
COc1ccc(CC(C)Nc2cccc(SC)c2)cc1 (centres undefined)	·	·	-10	·	23	6	·
CCSc1nnc(NC(=O)c2cccc(OCc3c(C)noc3C)c2)s1	-17	0	-45	8	-25	1	·
COc1cccc(-c2cc3nc(-c4ccccc4)cc(=O)n3[nH]2)c1	·	·	22	·	-167	78*	53*
COc1ccc(NC(=O)Cc2ccc(-c3ccccc3)cc2)cn1	18	4	-14	14	-13	40*	22
Cc1cc(=O)n(C(C)(C)C)c(=O)n1Cc1ccccc1	·	·	-35	·	18	-6	·
O=C(Nc1ccccc1SCC1CSc2nc3ccccc3c(=O)n21)c1ccccc1Cl (centres undefined)	-1	-3	7	4	27	60*	26*
CC(/C=N/NC(=O)c1ccccc1C)=C\c1ccccc1	·	·	·	·	-136	·	·
CC(=O)Nc1ccc(NC(=O)C(C)OC(=O)CCCOc2ccc(Cl)cc2C)cc1 (centres undefined)	·	·	·	·	2	·	·
N#Cc1nccnc1S(=O)(=O)c1cccs1	·	92*	-10	35*	-48	40*	82*
Cc1ccc(-n2nnnc2Sc2ccc(S(=O)(=O)NCCN(C)C)cc2[N+](=O)[O-])cc1	36	96*	4	68*	-93	28*	47*
COc1ccc(C(=O)NCCNc2nc3cc(C)c(C)cc3cc2C)cc1	·	·	-21	·	-9	2	·
CC(/C=N/NC(=O)c1ccccc1F)=C\c1ccccc1	·	·	-149	·	-138	4	·
SMILES	APP 5UTR inh	Ba/F3 V617F tox	KLF5 inh	BaF3 parental	aSyn 5UTR inh	IEC-6 tox	IEC-6 cytotox cf
O=C1c2ccccc2C(O)(c2ccccc2)N1c1ccncc1 (centres undefined)	·	-1	-21	0	22	-1	·
C=CCNC(=O)C(=O)NCC1CCCN1S(=O)(=O)c1cccs1 (centres undefined)	·	·	·	·	2	·	·
Cc1ccc(C(=O)Nc2cc3[nH]c(=O)oc3cc2C)cc1	·	·	-24	·	27	9	·
COc1cc2ncnc(NCc3cccc(F)c3F)c2cc1OC	·	·	-9	·	7	35*	28*
CC1=NN(c2nc3ccccc3[nH]2)C(=O)/C1=C/N(C)C	-28	58*	-2	53*	·	40*	68*
CCCN(C(=O)COC(=O)Cn1c(=O)oc2ccccc21)c1c(N)n(Cc2ccccc2)c(=O)[nH]c1=O	·	·	·	·	-11	·	·
COCCC1CCCCN1C(=O)c1ccc2nc(Cc3ccccc3F)oc2c1 (centres undefined)	·	·	-129	·	-131	2	·
O=C(C1CC1)N1CCc2cc(S(=O)(=O)NCc3ccccc3)ccc21	·	·	-9	·	-4	4	·
O=C(Cc1ccc(NC2=NC3CS(=O)(=O)CC3S2)cc1)N1CCN(c2ccc(F)cc2)CC1 (centres undefined)	·	·	4	·	-13	0	·
CCc1cc2c(=O)[nH]c(-c3ccccn3)nc2s1	-34	-3	-105	2	?	27*	49*
Cc1ccc(NC(=O)CCc2c[nH]c3ccccc23)nc1	·	·	51	·	2	70*	42*
CCCCc1ccc(-c2ccc(Br)cc2O)nc1	-29	3	-37	3	-6	-2	·
O=C1C(=O)N(C/C=C/c2ccccc2)c2ccccc21	·	·	5	·	-40	89*	65*
CN1C2CCC1CC(NC(=O)c1cc(Cl)cc3[nH]cnc13)C2 (centres undefined)	·	·	-39	·	-10	-2	·
CC(/C=N/NC(=O)c1n[nH]c2c1CCC2)=C\c1ccccc1	94*	83*	11	80*	29	86*	62*
O=C(OCN1C(=O)c2ccccc2C1=O)c1cccc(S(=O)(=O)N2CCOCC2)c1	·	·	-18	·	-1	-6	·
COc1nc(OC)nc(Oc2ccc(Cl)cc2[N+](=O)[O-])n1	5	-7	-29	-5	-36	0	·
O=C(NCc1ccccc1)c1nc(S(=O)(=O)Cc2ccccc2)ncc1Cl	·	·	19	·	51	52*	24*
Cc1ccc2c(c1)C(=O)C(=O)N2CC1COc2ccccc2O1 (centres undefined)	·	·	-8	·	-37	83*	9
CC(=O)N1CCc2c(sc(NC(=O)c3ccc([N+](=O)[O-])o3)c2C#N)C1	62*	17	-5	32*	-5	61*	63*
COc1ccc(S(=O)(=O)Nc2cc(Cl)ccc2OC)cc1	87*	81*	59	72*	44	68*	53*
COc1ccc(Nc2nc(N)c(C(=O)c3ccc(F)cc3)s2)cc1	·	·	48	·	70*	74*	57*
